Assay results reported in PubChem BioAssay AID1008 (NMMLSC, 2008).
Out of some 190,000 compounds screened, about 240 (0.13%) were called active. This is one part of a sample in which actives are shown more often than they occur. Cut-off read from the data, not from the text of the source: active = inhibition above about 40%.

Each compound was assayed against Bcl-2-related protein A1 (Homo sapiens) (UniProt Q16548) (assay: Bfl-1/Bim complex disruptors – biochemical, multiplexed, bead-based flow cytometry, primary screen (AID 1008;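 note: 0% = wells without compound plus tracer and 100% = blocker peptide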)). Settings: Bim-Bfl-1 binding inhibition, at 10 µM, active compounds read high.
Chain of Bcl-2-related protein A1 (Homo sapiens) (Q16548 whole entry, looked up): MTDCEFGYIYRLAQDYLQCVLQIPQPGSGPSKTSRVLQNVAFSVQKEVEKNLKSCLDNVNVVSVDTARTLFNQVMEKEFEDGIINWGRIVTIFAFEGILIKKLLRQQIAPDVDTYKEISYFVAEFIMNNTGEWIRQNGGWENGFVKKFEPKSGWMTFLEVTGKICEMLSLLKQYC
For CCOC(=O)C1(Cc2ccc(Cl)cc2)CCN(C(C)CCn2cccn2)CC1 (stereo not given), the inhibition was 0% (inactive). In the case of Cc1cccc(-n2c(O)c(/C=N/N3CCOCC3)c(=O)[nH]c2=S)c1, the inhibition is reported as 41% (active). With C=CCn1c(O)c(/C=N/N2CCOCC2)c(=O)[nH]c1=S the inhibition was 3% (inactive). For N#Cc1ccc(Cn2cc(C(=O)c3ccco3)c3ccccc32)cc1, the inhibition was -4% (inactive). O=c1[nH]c(=S)n(C2CC2)c(O)c1/C=N/N1CCOCC1 was tested, and the inhibition was -14% (inactive).
